PubChem BioAssay AID1159580 (chemical genetic matrix, 2015)
The whole screen tested about 5,500 compounds, of which about 2,000 (36%) were called active. Roughly 18% stayed inconclusive and do not appear here. No stated cut-off is given here; in the data, active means normalized growth mostly below about 0.91 (no sharp cut-off); inconclusive means no clear call, values can overlap the other calls; inactive means mostly above about 0.92. Some of the results follow.

Test: chemical genetic growth profiling, strain panel (AID 1159580);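 further: tested at 20 µM; growth read once vehicle control cultures reached saturation at 30 °C; 1 = growth at the plate median or of vehicle wells; lower values mean less growth of the strain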
Settings: growth OD

Measured: normalized growth

Cc1coc2ccccc2c1=O
inactive: S. cerevisiae deletion strains, locus YAL013W, strain DEP1, hits give low values 0.999 | S. cerevisiae deletion strains, locus YBR021W, strain FUR4, hits give low values 0.998 | S. cerevisiae deletion strains, locus YBR229C, strain ROT2, hits give low values 1.01 | S. cerevisiae deletion strains, locus YCL029C, strain bik1, hits give low values 1.02 | S. cerevisiae deletion strains, locus YDL035C, strain GPR1, hits give low values 1 | S. cerevisiae deletion strains, locus YDL074C, strain BRE1, hits give low values 1 | S. cerevisiae deletion strains, locus YDL101C, strain DUN1, hits give low values 1.01 | S. cerevisiae deletion strains, locus YDL134C, strain PPH21, hits give low values 1 | S. cerevisiae deletion strains, locus YDL185W, strain tfp1, hits give low values 1.01 | S. cerevisiae deletion strains, locus YDL192W, strain arf1, hits give low values 1.03 | S. cerevisiae deletion strains, locus YDR101C, strain arx1, hits give low values 1.01 | S. cerevisiae deletion strains, locus YDR150W, strain NUM1, hits give low values 1 | S. cerevisiae deletion strains, locus YDR162C, strain NBP2, hits give low values 1.01 | S. cerevisiae deletion strains, locus YDR318W, strain mcm21, hits give low values 1.02 | S. cerevisiae deletion strains, locus YDR388W, hits give low values 1.02 | S. cerevisiae deletion strains, locus YDR502C, strain sam2, hits give low values 1.02 | S. cerevisiae deletion strains, locus YEL061C, strain CIN8, hits give low values 1 | S. cerevisiae deletion strains, locus YER110C, hits give low values 1.03 | S. cerevisiae deletion strains, locus YER155C, strain BEM2, hits give low values 1.01 | S. cerevisiae deletion strains, locus YER167W, strain BCK2, hits give low values 1.01 | S. cerevisiae deletion strains, locus YGL078C, strain dbp3, hits give low values 1.02 | S. cerevisiae deletion strains, locus YGL086W, strain mad1, hits give low values 1.02 | S. cerevisiae deletion strains, locus YGL248W, strain PDE1, hits give low values 1 | S. cerevisiae deletion strains, locus YGR078C, strain PAC10, hits give low values 1.01 | S. cerevisiae deletion strains, locus YGR135W, strain pre9, hits give low values 1.01 | S. cerevisiae deletion strains, locus YGR229C, strain SMI1, hits give low values 0.991 | S. cerevisiae deletion strains, locus YGR252W, strain gcn5, hits give low values 1.03 | S. cerevisiae deletion strains, locus YHR030C, strain SLT2, hits give low values 0.997 | S. cerevisiae deletion strains, locus YHR079C, strain IRE1 (second series), hits give low values 1.02 | S. cerevisiae deletion strains, locus YHR094C, strain hxt1, hits give low values 1.02 | S. cerevisiae deletion strains, locus YHR129C, strain ARP1, hits give low values 1 | S. cerevisiae deletion strains, locus YHR200W, strain rpn10, hits give low values 1.03 | S. cerevisiae deletion strains, locus YIL066C, strain RNR3, hits give low values 1.01 | S. cerevisiae deletion strains, locus YIL073C, strain SPO22, hits give low values 1.09 | S. cerevisiae deletion strains, locus YIL125W, strain kgd1, hits give low values 1.03 | S. cerevisiae deletion strains, locus YIR030C, strain dcg1, hits give low values 1.03 | S. cerevisiae deletion strains, locus YJL095W, strain BCK1, hits give low values 0.988 | S. cerevisiae deletion strains, locus YJL134W, strain LCB3, hits give low values 0.999 | S. cerevisiae deletion strains, locus YJL168C, strain set2, hits give low values 1.03 | S. cerevisiae deletion strains, locus YJL187C, strain SWE1 (second series), hits give low values 1 | S. cerevisiae deletion strains, locus YJR043C, strain POL32, hits give low values 0.992 | S. cerevisiae deletion strains, locus YJR075W, strain HOC1, hits give low values 1 | S. cerevisiae deletion strains, locus YKL009W, strain mrt4, hits give low values 1.02 | S. cerevisiae deletion strains, locus YKL068W, hits give low values 1.01 | S. cerevisiae deletion strains, locus YKL085W, strain MDH1 (second series), hits give low values 1.01 | S. cerevisiae deletion strains, locus YKL085W, strain MDH1, hits give low values 1.01 | S. cerevisiae deletion strains, locus YKL190W, strain CNB1, hits give low values 1 | S. cerevisiae deletion strains, locus YKR001C, strain vps1, hits give low values 1.02 | S. cerevisiae deletion strains, locus YLR039C, strain RIC1, hits give low values 1.01 | S. cerevisiae deletion strains, locus YLR058C, strain SHM2, hits give low values 1 | S. cerevisiae deletion strains, locus YLR102C, strain apc9, hits give low values 1.04 | S. cerevisiae deletion strains, locus YLR262C, strain YPT6, hits give low values 1.01 | S. cerevisiae deletion strains, locus YLR268W, strain sec22, hits give low values 1.01 | S. cerevisiae deletion strains, locus YLR330W, strain CHS5, hits give low values 1.01 | S. cerevisiae deletion strains, locus YLR342W, strain FKS1 (second series), hits give low values 1.01 | S. cerevisiae deletion strains, locus YLR371W, strain rom2, hits give low values 1.03 | S. cerevisiae deletion strains, locus YLR418C, strain cdc73, hits give low values 1.01 | S. cerevisiae deletion strains, locus YML016C, strain PPZ1, hits give low values 1 | S. cerevisiae deletion strains, locus YML032C, strain rad52, hits give low values 1.05 | S. cerevisiae deletion strains, locus YML124C, strain tub3, hits give low values 1.02 | S. cerevisiae deletion strains, locus YMR078C, strain ctf18, hits give low values 1.03 | S. cerevisiae deletion strains, locus YMR223W, strain ubp8, hits give low values 1.02 | S. cerevisiae deletion strains, locus YMR263W, strain SAP30, hits give low values 0.998 | S. cerevisiae deletion strains, locus YMR307W, strain GAS1, hits give low values 1 | S. cerevisiae deletion strains, locus YNL067W, strain RPL9B, hits give low values 0.992 | S. cerevisiae deletion strains, locus YNL128W, strain TEP1, hits give low values 1.01 | S. cerevisiae deletion strains, locus YNL153C, strain GIM3, hits give low values 0.985 | S. cerevisiae deletion strains, locus YNL233W, strain BNI4, hits give low values 0.995 | S. cerevisiae deletion strains, locus YNL250W, strain rad50, hits give low values 1.03 | S. cerevisiae deletion strains, locus YNL271C, strain bni1, hits give low values 1.03 | S. cerevisiae deletion strains, locus YNL298W, strain CLA4, hits give low values 1.02 | S. cerevisiae deletion strains, locus YNL307C, strain MCK1, hits give low values 1.03 | S. cerevisiae deletion strains, locus YNL322C, strain KRE1, hits give low values 1 | S. cerevisiae deletion strains, locus YNR052C, strain pop2, hits give low values 1.04 | S. cerevisiae deletion strains, locus YOL006C, strain TOP1, hits give low values 0.974 | S. cerevisiae deletion strains, locus YOL012C, strain htz1 0.801 | S. cerevisiae deletion strains, locus YOL147C, strain pex11, hits give low values 1.02 | S. cerevisiae deletion strains, locus YOR061W, strain CKA2, hits give low values 1 | S. cerevisiae deletion strains, locus YOR069W, strain VPS5, hits give low values 0.998 | S. cerevisiae deletion strains, locus YOR136W, strain idh2, hits give low values 1.02 | S. cerevisiae deletion strains, locus YOR144C, strain elg1, hits give low values 1.01 | S. cerevisiae deletion strains, locus YOR184W, strain ser1, hits give low values 1.04 | S. cerevisiae deletion strains, locus YOR316C, strain cot1, hits give low values 1.02 | S. cerevisiae deletion strains, locus YPL055C, strain LGE1, hits give low values 1.01 | S. cerevisiae deletion strains, locus YPL241C, strain CIN2, hits give low values 1 | S. cerevisiae deletion strains, locus YPR119W, strain clb2, hits give low values 1.03 | S. cerevisiae deletion strains, locus YPR141C, strain kar3, hits give low values 1.03 | S. cerevisiae deletion strains, locus YPR163C, strain tif3, hits give low values 1.03 | S. cerevisiae deletion strains, locus YPR167C, strain met16, hits give low values 1.03 | S. cerevisiae deletion strains, strain wtn01, hits give low values 1.03 | S. cerevisiae strains, strain wild type, hits give low values 1
